The text below walks through data of the supplement of paper PMC10037445.

Molecules are shown by their SMILES. The full ranking holds about 2,900 compounds; the median of “NF-kB SEAP reporter activity, fold change vs agonist alone” is about 0.99, and the highest 2% start at about 2.6. The list comes from a sample in which the highest values are over-represented; it also holds similar structures and randomly drawn compounds.

Experiment [1] deals with RAW-Dual. Nature of the experiment: NF-kB SEAP reporter activity, fold change vs agonist alone; higher = enhanced NF-kB activity. Summed up: (§1)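 After 50 nL of library stock was delivered by pin tool to RAW-Dual macrophages (50,000 cells/well, DMEM, 384-well plates), a PRR agonist was added 1 h later and the plates were kept at 37 °C, 5% CO2. Twenty hours later, IRF was read from supernatant by QuantiLuc luminescence and NF-κB by QuantiBlue absorbance at 620 nm. Reporter activity is stated as fold change over agonist-alone wells. Wells with IncuCyte confluency under 70% of agonist controls in both mask sets were counted as cytotoxic.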

Experiment [2] has as its system RAW-Dual. Put plainly: NF-kB SEAP reporter activity, fold change vs agonist alone; cytotoxicity flag (confluency mask): not cytotoxic; higher = enhanced NF-kB activity. Summed up:
as §1

Experiment [3] concerns RAW-Dual. Nature of the experiment: NF-kB SEAP reporter activity, fold change vs agonist alone; cytotoxicity flag (confluency mask): cytotoxic (confluency <70% of control); higher = enhanced NF-kB activity. The method in brief: as §1
[4] abbreviates: library stock concentration (final ~1000-fold dilution): 10 mM, cytotoxicity flag (confluency mask): not cytotoxic, agonist: MPLA (TLR4) […].
Where [5] appears, read: agonist: ODN 1826 (TLR9) 0.5 ug/mL.
[6] abbreviates: agonist: Pam2CSK4 (TLR2/6) 0.1 ug/mL.
The mark [7] stands for this setting: agonist: Pam3CSK4 (TLR2/1) 0.1 ug/mL.
Where [8] appears, read: library stock concentration (final ~1000-fold dilution): 10 mM, cytotoxicity flag (confluency mask): not cytotoxic, agonist: Imiquimod (TLR7) […].

`O=C(O)CCn1c2c(c3ccccc31)CC(NS(=O)(=O)c1ccc(F)cc1)CC2` (configuration not stated): in experiment [1] (setting [4]), the “NF-kB SEAP reporter activity” value worked out at 1.07.

In the case of `O=C(O)CCn1c2c(c3ccccc31)CC(NS(=O)(=O)c1ccc(F)cc1)CC2` (configuration not stated) (library stock concentration (final ~1000-fold dilution): 10 mM), the “NF-kB SEAP reporter activity” value was 1.07 in experiment [2] (agonist: LPS (TLR4) 0.1 ug/mL), 0.99 in experiment [2] (setting [5]), 1.13 in experiment [2] (setting [6]) and 1.07 in experiment [2] (setting [7]).

`COc1ccc(C=Cc2cc(OC)c(OC)c(OC)c2)cc1OP(=O)(O)O` (library stock concentration (final ~1000-fold dilution): 10 mM water): the “NF-kB SEAP reporter activity” value was found to be 5.99 in experiment [3] (agonist: LPS (TLR4) 0.1 ug/mL), 2.48 in experiment [3] (setting [5]), 2.34 in experiment [3] (setting [6]) and 2.65 in experiment [3] (setting [7]).

Consider `COc1cc(/C=C/C(=O)O)ccc1O`, for which the “NF-kB SEAP reporter activity” value in experiment [1] (setting [8]) was found to be 0.903; in experiment [1] (setting [4]), 1.09.

Take `COc1ccc(/C=C\c2cc(OC)c(OC)c(OC)c2)cc1O` (library stock concentration (final ~1000-fold dilution): 10 mM): the “NF-kB SEAP reporter activity” value in experiment [2] (agonist: LPS (TLR4) 0.1 ug/mL) worked out at 4.68; in experiment [2] (setting [5]), 2.84; in experiment [2] (setting [6]), 1.69; in experiment [2] (setting [7]) it was 2.62.

Turning to `COc1ccc(/C=C/C(=O)O)cc1OC` (library stock concentration (final ~1000-fold dilution): 10 mM), the “NF-kB SEAP reporter activity” value in experiment [2] (agonist: LPS (TLR4) 0.1 ug/mL) came to 1.43; in experiment [2] (setting [5]), 1.15; in experiment [2] (setting [6]), 1.15; in experiment [2] (setting [7]) it was 1.14.

Turning to `COc1cc(C=CC(=O)CC(=O)C=Cc2ccc(O)c(OC)c2)ccc1O` (library stock concentration (final ~1000-fold dilution): 100 mM), the “NF-kB SEAP reporter activity” value in experiment [2] (agonist: LPS (TLR4) 0.1 ug/mL) came to 0.303; in experiment [2] (setting [5]) it was 0.197; in experiment [2] (setting [6]), 0.13; in experiment [2] (setting [7]) it was 0.242.

On to `COc1ccc(C=Cc2cc(OC)c(OC)c(OC)c2)cc1OP(=O)(O)O`, for which the “NF-kB SEAP reporter activity” value in experiment [1] (library stock concentration (final ~1000-fold dilution): 10 mM water, cytotoxicity flag (confluency mask): cytotoxic (confluency <70% of control), agonist: Imiquimod (TLR7) […]) was 1.67; in experiment [1] (library stock concentration (final ~1000-fold dilution): 10 mM water, cytotoxicity flag (confluency mask): cytotoxic (confluency <70% of control), agonist: MPLA (TLR4) […]) it was 2.09.

As for `COc1ccc(/C=C/C(=O)O)cc1OC`, the “NF-kB SEAP reporter activity” value in experiment [1] (setting [8]) is 0.805; in experiment [1] (setting [4]), 1.05.

Turning to `COc1ccc(C(=O)C=Cc2cc(OC)c(OC)c(OC)c2)cc1OC` (library stock concentration (final ~1000-fold dilution): 20 mM), the “NF-kB SEAP reporter activity” value in experiment [3] (agonist: LPS (TLR4) 0.1 ug/mL) was 0.326; in experiment [3] (setting [5]) it was 0.215; in experiment [3] (setting [6]) it was 0.0975; in experiment [3] (setting [7]), 0.176.

For the compound `COc1ccc(C(=O)C=Cc2cc(OC)c(OC)c(OC)c2)cc1OC`, the “NF-kB SEAP reporter activity” value in experiment [1] (library stock concentration (final ~1000-fold dilution): 20 mM, cytotoxicity flag (confluency mask): cytotoxic (confluency <70% of control), agonist: Imiquimod (TLR7) […]) was 0.192; in experiment [1] (library stock concentration (final ~1000-fold dilution): 20 mM, cytotoxicity flag (confluency mask): cytotoxic (confluency <70% of control), agonist: MPLA (TLR4) […]), 0.302.

Regarding `COc1cc(C=CC(=O)CC(=O)C=Cc2ccc(O)c(OC)c2)ccc1O`, the “NF-kB SEAP reporter activity” value in experiment [1] (library stock concentration (final ~1000-fold dilution): 100 mM, cytotoxicity flag (confluency mask): not cytotoxic, agonist: Imiquimod (TLR7) […]) amounted to 0.155; in experiment [1] (library stock concentration (final ~1000-fold dilution): 100 mM, cytotoxicity flag (confluency mask): not cytotoxic, agonist: MPLA (TLR4) […]), 0.257.

For `COc1ccc(/C=C\c2cc(OC)c(OC)c(OC)c2)cc1O`, the “NF-kB SEAP reporter activity” value in experiment [1] (setting [8]) turned out to be 1.63; in experiment [1] (setting [4]), 2.07.

For the compound `COc1cc(/C=C/C(=O)O)ccc1O` (library stock concentration (final ~1000-fold dilution): 10 mM), the “NF-kB SEAP reporter activity” value in experiment [2] (agonist: LPS (TLR4) 0.1 ug/mL) was determined as 1.16; in experiment [2] (setting [5]) it was 1.12; in experiment [2] (setting [6]), 1.17; in experiment [2] (setting [7]), 1.04.

`CCC(C)C(NC(=O)C(CCCCN)NC(=O)C(CCC(=O)O)NN)C(=O)NC(CCC(N)=O)C(=O)NC(C)C(=O)NC(CCCCN)C(=O)N1CCCC1C(=O)NC(C)C(=O)C(=O)C(CC(C)C)NC(=O)C(CCC(N)=O)NC(=O)C(NC(=O)C(NC(=O)C(CCCNC(=N)N)NC(=O)C(Cc1ccccc1)NC(=O)C(CCCCNNC(Cc1ccccc1)C(=O)NC(CO)C(=O)NC(CCC(=O)O)C(=O)NC(CO)C(=O)NC(C(=O)NC(CC(N)=O)C(=O)NC(C=O)CO)C(C)O)NC(=O)C(Cc1ccccc1)NC(=O)C(CO)NC(=O)C(CCC(=O)O)NC(=O)C(CO)NC(=O)C(NC(=O)C(CC(N)=O)NC(=O)C(N)CO)C(C)O)C(C)C)C(C)O` (configuration not stated) (library stock concentration (final ~1000-fold dilution): 10 mM water): the “NF-kB SEAP reporter activity” value in experiment [2] (agonist: LPS (TLR4) 0.1 ug/mL) is 1.1; in experiment [2] (setting [5]) it was 1.16; in experiment [2] (setting [6]), 1.13; in experiment [2] (setting [7]) it was 1.74.

In the case of `CCC(C)C(NC(=O)C(CCCCN)NC(=O)C(CCC(=O)O)NN)C(=O)NC(CCC(N)=O)C(=O)NC(C)C(=O)NC(CCCCN)C(=O)N1CCCC1C(=O)NC(C)C(=O)C(=O)C(CC(C)C)NC(=O)C(CCC(N)=O)NC(=O)C(NC(=O)C(NC(=O)C(CCCNC(=N)N)NC(=O)C(Cc1ccccc1)NC(=O)C(CCCCNNC(Cc1ccccc1)C(=O)NC(CO)C(=O)NC(CCC(=O)O)C(=O)NC(CO)C(=O)NC(C(=O)NC(CC(N)=O)C(=O)NC(C=O)CO)C(C)O)NC(=O)C(Cc1ccccc1)NC(=O)C(CO)NC(=O)C(CCC(=O)O)NC(=O)C(CO)NC(=O)C(NC(=O)C(CC(N)=O)NC(=O)C(N)CO)C(C)O)C(C)C)C(C)O` (configuration not stated), the “NF-kB SEAP reporter activity” value in experiment [1] (library stock concentration (final ~1000-fold dilution): 10 mM water, cytotoxicity flag (confluency mask): not cytotoxic, agonist: Imiquimod (TLR7) […]) is 0.927; in experiment [1] (library stock concentration (final ~1000-fold dilution): 10 mM water, cytotoxicity flag (confluency mask): not cytotoxic, agonist: MPLA (TLR4) […]), 1.03.

On to `O=c1cc(-c2ccc(O)cc2)oc2c(C3OC(CO)C(O)C(O)C3O)c(O)cc(O)c12` (configuration not stated), for which the “NF-kB SEAP reporter activity” value in experiment [1] (setting [8]) was determined as 0.887; in experiment [1] (setting [4]) it was 0.994.

On to `O=c1cc(-c2ccc(O)cc2)oc2c(C3OC(CO)C(O)C(O)C3O)c(O)cc(O)c12` (configuration not stated) (library stock concentration (final ~1000-fold dilution): 10 mM), for which the “NF-kB SEAP reporter activity” value in experiment [2] (agonist: LPS (TLR4) 0.1 ug/mL) is 0.978; in experiment [2] (setting [5]) it was 0.919; in experiment [2] (setting [6]), 1; in experiment [2] (setting [7]), 1.31.

For `N#Cc1cc(N2CCC(C(=O)N3N=CCC3c3cc(F)cc(F)c3)CC2)ncn1` (configuration not stated), the “NF-kB SEAP reporter activity” value was 1.09 in experiment [1] (setting [8]) and 1.26 in experiment [1] (setting [4]).

Turning to `N#Cc1cc(N2CCC(C(=O)N3N=CCC3c3cc(F)cc(F)c3)CC2)ncn1` (configuration not stated) (library stock concentration (final ~1000-fold dilution): 10 mM), the “NF-kB SEAP reporter activity” value in experiment [2] (agonist: LPS (TLR4) 0.1 ug/mL) was determined as 1.25; in experiment [2] (setting [5]), 1.05; in experiment [2] (setting [6]) it was 0.796; in experiment [2] (setting [7]), 0.84.

Regarding `Cn1cc(-c2[nH]c3cc(NC(=O)C(N)C4CCCCC4)cc4c3c2C=NNC4=O)cn1` (configuration not stated), the “NF-kB SEAP reporter activity” value was 2.17 in experiment [1] (setting [8]) and 2.16 in experiment [1] (setting [4]).

`Cn1cc(-c2[nH]c3cc(NC(=O)C(N)C4CCCCC4)cc4c3c2C=NNC4=O)cn1` (configuration not stated) (library stock concentration (final ~1000-fold dilution): 10 mM): the “NF-kB SEAP reporter activity” value turned out to be 3.51 in experiment [2] (agonist: LPS (TLR4) 0.1 ug/mL), 2.74 in experiment [2] (setting [5]), 1.6 in experiment [2] (setting [6]) and 1.8 in experiment [2] (setting [7]).

Turning to `CC(C)C(NC(=O)C(CC(=O)O)NC(=O)C(CCCCN)NC(=O)C(N)CCCNC(=N)N)C(=O)NC(Cc1ccc(O)cc1)C(=O)O` (configuration not stated), the “NF-kB SEAP reporter activity” value in experiment [1] (setting [8]) came to 1.14; in experiment [1] (setting [4]), 0.967.
